Among the data in PubChem BioAssay are outcome values, retold here.

Entries with a potency or affinity are not part of this list. Records with an inconclusive call do not appear. The source made the active and inactive calls.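 The calls were made as follows, unless noted: active = fitted dose curve reaches 40% lysis signal rise at or below the highest valid concentration tested for that sample; inconclusive = flat fit between 30% and 70%, or poor curve fit; inactive = signal falls, stays flat within 30%, or no crossing.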

One experiment in a line: fungal growth arrest, C. neoformans – Alamar Blue, cherry-picks, dose response (AID 686998;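 active = falling signal with fitted half-maximal potency no higher than twice the top valid tested dose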). The note with it: Cryptococcus neoformans growth, 24 h; series mostly up to 35 µM. Background: The colour change of resazurin is a common sign of viable cells or microbes.
`CCCNC(=O)N1[C@H](CO)[C@@H](c2ccc(C3=CCCC3)cc2)[C@@H]1CN(C)C(C)=O`: the result was inactive. Still for that read-out and setting: then `CC(C)(C)c1ccc(OCC(=O)NC(c2ccccc2)c2ccccc2)cc1`, with “inactive”; and `O=C(c1cccc(F)c1)N1C[C@@H]2[C@H](c3ccccc31)[C@H](CO)N2Cc1cocn1`, with “inactive”; and `C[C@@H]1CN([C@@H](C)CO)C(=O)c2cc(NS(=O)(=O)c3ccc(F)cc3)ccc2O[C@@H](C)CCCCO[C@H]1CN(C)S(=O)(=O)c1ccc(F)cc1`, with “inactive”. Take `C[C@H](O)C#Cc1ccc2c(c1)O[C@H](CN(C)C(=O)C1CCCCC1)[C@H](C)CN([C@@H](C)CO)S2(=O)=O`: the outcome was inactive. As for `C[C@H](CO)N1C[C@H](C)[C@H](CN(C)C(=O)NC2CCCCC2)OCCCC[C@H](C)Oc2ccc(NC(=O)C3CCCCC3)cc2C1=O`, the call was inactive.

A further experiment can be described thus: C. neoformans lysis by adenylate kinase leakage – AK release luminescence, cherry-picks, dose response (AID 687000).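 Also: luminescent detection of adenylate kinase leaking from lysed yeast.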 The note with it: 4 h, 100% = twice the neutral-control signal; series mostly up to 15 µM.
Turning to `CCS(=O)(=O)NCC[C@@H]1CC[C@@H](NS(=O)(=O)c2cccc(F)c2)[C@@H](CO)O1`, the outcome was inactive.

For the compound `COc1cccc(S(=O)(=O)N(C)C[C@H]2OCc3cnnn3CCCC(=O)N([C@H](C)CO)C[C@H]2C)c1`, the compound was classed as inactive.

Regarding `Cc1cc(C(=O)NC(=S)Nc2ccccc2N2CCCC2)ccc1[N+](=O)[O-]`, the compound was called inactive. Turning to `CCC(=O)N1[C@@H]2Cn3c(ccc(C4=CCCCC4)c3=O)[C@H]1[C@@H](C(=O)N[C@H](C)c1ccccc1)[C@@H]2CO`, the compound was called inactive.

Consider `C[C@@H]1CN([C@H](C)CO)C(=O)CCCn2cc(nn2)CO[C@@H]1CN(C)C(=O)CCCN(C)C`, for which the result was inactive. Still for that read-out and setting: the entry for `CNC(=O)C[C@H]1CC[C@H]2[C@@H](COc3ccc(NC(=O)Nc4cccc(C#N)c4)cc3C(=O)N2C)O1` is “inactive”. Still for that read-out and setting: the entry for `CCCC(=O)N1CCCC1(C)C(=O)Nc1ccc(C)c(C)c1` (configuration not stated) is “inactive”; for `C[C@H]1CN([C@@H](C)CO)C(=O)Cc2cc(NC(=O)CCCCCC(=O)Nc3ccccc3N)ccc2O[C@H]1CN(C)Cc1ccc2c(c1)OCO2` it is “inactive”; for `CNC(=O)C[C@@H]1CC[C@@H]2[C@H](COc3ccc(NC(=O)c4cc(C)on4)cc3C(=O)N2C)O1` it is “inactive”. On the same count and under the same terms, then `COc1ccccc1C(=O)Nc1ccc2c(c1)OC[C@H](C)N(C(C)=O)C[C@H](C)[C@H](OC)CN(C)C2=O`, with “inactive”; and `O=C(NC(=S)Nc1ccc(CN2CCOCC2)cc1)c1ccccc1[N+](=O)[O-]`, with “inactive”. Consider `C[C@@H]1CN([C@@H](C)CO)C(=O)c2cc(NC(=O)Nc3cccc4ccccc34)ccc2O[C@@H]1CN(C)C(=O)Nc1ccccc1`, for which the outcome was inactive. As for `C[C@H]1CN([C@@H](C)CO)S(=O)(=O)c2ccc(Br)cc2O[C@@H]1CN(C)S(=O)(=O)c1ccccc1F`, the result was inactive. As to `C[C@H]1CN([C@@H](C)CO)C(=O)c2cccc(NS(C)(=O)=O)c2O[C@H]1CN(C)C(=O)Nc1ccc2c(c1)OCO2`, the call was inactive. `C[C@@H]1CN([C@@H](C)CO)S(=O)(=O)c2ccc(C#Cc3ccccn3)cc2O[C@H]1CN(C)Cc1ccccc1`: the outcome was inactive. Consider `CN1C(=O)c2cc(NS(C)(=O)=O)ccc2OC[C@@H]2O[C@@H](CC(=O)O)CC[C@@H]21`, for which the compound was classed as inactive.

In the case of `CN1C(=O)c2cc(NC(=O)NC3CCCC3)ccc2OC[C@H]2O[C@@H](CC(=O)NC3CCC3)CC[C@@H]21`, the call was inactive. On to `COc1ccccc1CNC(=O)C[C@@H]1C[C@@H]2c3cc(NC(=O)Nc4ccccc4F)ccc3O[C@@H]2[C@H](CO)O1`, for which the result was inactive.

Regarding `COc1ccccc1CN1CC[C@H]2[C@H](CO)Nc3ccc(C#Cc4ccccc4)cc3[C@H]21`, the compound was classed as inactive. With `Cc1noc(C)c1NC(=O)Nc1ccc2c(c1)C(=O)N(C)[C@@H]1CC[C@H](CC(=O)N[C@H]3CCN(Cc4ccccc4)C3)O[C@@H]1CO2`, the call was inactive. Regarding `C[C@H]1CN([C@@H](C)CO)C(=O)Cc2cc(NC(=O)Nc3ccccc3)ccc2O[C@H]1CN(C)C(=O)Nc1ccc2c(c1)OCO2`, the result was inactive. Take `C[C@H]1CN([C@@H](C)CO)C(=O)CCCn2nncc2CO[C@@H]1CN(C)Cc1cccc(C(F)(F)F)c1`: the result was inactive. On to `CCOc1ccc(C(=O)NC(=S)Nc2ccccc2N2CCC(C)CC2)cc1[N+](=O)[O-]`, for which the result was inactive. Turning to `CC(=O)NC[C@@H]1[C@@H](c2ccc(C3=CCCC3)cc2)[C@@H](CO)N1C(=O)NC(C)C`, the compound was classed as inactive.

For the compound `CS(=O)(=O)c1ccc(-c2cnc3c(NC=O)cc(-c4ccsc4)cn23)cc1`, the result was inactive.

With `CNC(=O)C[C@@H]1CC[C@@H]2[C@H](COC[C@H](O)CN2S(=O)(=O)c2cccc(Cl)c2)O1`, the call was inactive.
